This is a sample that favours compounds with a hit; in the whole collection about 10% have one here.
G9a block: inhibitors of human histone lysine methyltransferase G9a. Q96KQ7. G9a H3K9 monomethylation, AlphaScreen, 2 h. Potency, µM (highest dose often 102 µM), most hits filed as inhibitors. hit rate 8.8% among 350,000; also: nearly all actives have a fitted effect of over 75% in size
Target sequence (Q96KQ7 913-1193 limits assumed): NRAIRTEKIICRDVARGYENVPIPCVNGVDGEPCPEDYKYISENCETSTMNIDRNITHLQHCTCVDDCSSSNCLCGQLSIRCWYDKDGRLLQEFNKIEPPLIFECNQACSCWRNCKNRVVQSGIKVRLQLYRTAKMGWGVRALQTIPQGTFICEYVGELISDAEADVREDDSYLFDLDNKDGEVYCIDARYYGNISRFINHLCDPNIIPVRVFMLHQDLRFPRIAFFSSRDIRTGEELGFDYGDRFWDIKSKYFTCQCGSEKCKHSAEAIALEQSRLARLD
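G9a (20 nM) preincubated 15 min RT with compounds, then 500 nM biotinylated H3K9 peptide and 20 uM SAM added; 2 h RT reaction. Monomethyl-H3K9 product detected by AlphaScreen with anti-H3K9me1 antibody, streptavidin donor and anti-rabbit IgG acceptor beads.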
GLS inh: inhibitors of human glutaminase (GLS); O94925; GLS enzymatic activity, qHTS titration; Potency, µM (top dose mostly 45.5 µM), hits mostly inhibitors; hit rate 0.21% among 410,000; AID 624170
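hKGA in 45 mM KH2PO4 pH 8.2, 0.02% Tween-20 with pin-transferred compounds; 1 mM L-glutamine (stock) plus glutamate oxidase/HRP/Amplex Red coupling added. Fluorescence read initially and after 30 min at RT.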
BAZ2B inh: blocks human BAZ2B. AlphaScreen BAZ2B-H3K14Ac peptide displacement. Potency, µM (series often up to 114 µM), hits mostly inhibitors. hit rate 4.4% among 360,000; also: nearly all actives have a fitted effect of over 60% in size
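Complex of BAZ2B and biotin-H3K14Ac (50 nM apiece) forms over 30 min at RT, then faces library compounds up to 110 uM for another 30 min; AlphaScreen beads added, 20 min dark incubation, luminescence read.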
JMJD2A Tudor: JMJD2A Tudor domain (human) inhibition; AlphaScreen JMJD2A-Tudor / H3K4me3 peptide binding; Potency, µM (top dose mostly 114 µM), usual class: inhibitors; hit rate 4.4% among 390,000; AID 504339; also: nearly all actives have a fitted effect of over 50% in size
HP1b binding inh: blocks HP1-beta chromodomain binding to methylated histone tails | AlphaScreen HP1-beta / biotin-H3K9me3 peptide binding | Potency, µM (doses to about 114 µM), hits mostly inhibitors | hit rate 0.56% among 390,000; also: nearly all actives have a fitted effect of over 70% in size
Target sequence (P83916 whole entry, looked up): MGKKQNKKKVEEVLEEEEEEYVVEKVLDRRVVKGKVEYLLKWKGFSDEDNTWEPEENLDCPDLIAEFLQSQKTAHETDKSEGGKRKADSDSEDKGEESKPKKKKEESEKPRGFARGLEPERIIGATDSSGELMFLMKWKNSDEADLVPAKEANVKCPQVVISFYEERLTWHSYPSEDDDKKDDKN
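AlphaScreen: HP1-beta (50 nM) preformed 30 min with biotin-H3(1-18)K9me3 peptide (50 nM) in PBS pH 7.4, 0.01% Tween-20. Compound added for 30 min at RT, then streptavidin donor/nickel chelate acceptor beads (10 ug/mL) for 30 min.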
Numbers stand for hits; 0 = inactive; ? = inconclusive; - = no result given; [ ] = dose if it differs, or a comment. Calls follow the shape of the dose curve; as a rule, active = well fitted curve in the direction sought with a large enough effect; inconclusive = small, poorly fitted or top-dose-only effect, or another doubt; inactive = no such curve, though single readings can be large; an effect the other way counts as inactive or inconclusive.

SMILES | G9a block | GLS inh | BAZ2B inh | JMJD2A Tudor | HP1b binding inh
CC(Sc1nncn1C)C(=O)Nc1ccc2ccccc2c1 (stereo unspecified) | 8.9µM | 0 | 0 | 0 | 0
Cc1cccc(N(C)C(=O)CCS(=O)(=O)c2cccc3nonc23)c1 | 0[12.7 µM] | 0 | 0 | 0 | 0
OCCN(Cc1ccccc1)Cc1ccccc1F | 2.5µM | 0 | 25µM | 1.8µM | 45µM
CSCCNC(=O)C1(C)CCN1C(=O)CCc1ccccc1 (stereo unspecified) | - | 0 | - | - | -
O=C(NCc1ccc(F)cc1)c1cnc2n(c1=O)CCS2 | ? | 0 | 0 | 0 | 0
CCOc1ccc(N(CC(=O)NC2CCCCC2)C(=O)Cn2nnc(-c3ccc(C)o3)n2)cc1 | 45µM | 0 | 0 | 0 | 0
COc1cc(C(=S)N2CCOCC2)ccc1OS(=O)(=O)c1ccc(Cl)cc1 | 35.5µM | 0 | 0 | 0 | 0
COc1ccc(-n2c(C)cc(/C=C3\SC(=O)NC3=O)c2C)cc1 | 22.4µM | 0 | 0 | ? | 0
O=C(O)C(Cc1c[nH]c2ccccc12)N1C(=O)C2C3c4ccccc4C(c4ccccc43)[C@@H]2C1=O (stereo partly specified) | 50µM | 0 | 0 | 0 | 0
COc1cccc(NC(=O)C2C3C=CC(O3)C2C(=O)O)c1 (stereo unspecified) | - | 0 | 0 | 0 | 0
FC(F)(F)c1ccccc1NC(=S)N1CCCCCC1 | - | 0 | 0 | 0 | 0
O=C(COc1ccc2ccccc2c1)NNC(=O)c1cnccn1 | 0.63µM | 0 | 0 | 0 | 0
Fc1ccc(-n2ncc3c(N4CCC(Cc5ccccc5)CC4)ncnc32)cc1 | 0 | 0 | 0 | 0 | 0
O=C(CN1CCOc2ccccc21)NCc1ccc(Cl)cc1 | 50µM | 0 | ? | 0 | 0
Cc1ccc(C)c(-n2c3nc(=O)[nH]c(=O)c-3cc3cc([N+](=O)[O-])ccc32)c1 | 10µM | 0 | 0 | ? | 0
C[C@@H]1O[C@@H](OC[C@H]2O[C@@H](Oc3c(-c4ccc(O)c(O)c4)oc4cc(O)cc(O)c4c3=O)[C@H](O)[C@@H](O)[C@@H]2O)[C@H](O)[C@H](O)[C@H]1O | ? | 0 | 0 | 0 | 0
COc1cc(C(=O)NC(=S)NNC(=O)[C@H]2C[C@@H]2c2ccccc2)cc(OC)c1OC | 39.8µM | 0 | 0 | 0 | 0
O=C(NNC(=O)c1ccncc1)c1ccccc1 | 0 | 0 | 0 | 0 | 0
Cc1ccc(Nc2nc(N/N=C/c3c[nH]c4ccccc34)nc(N3CCOCC3)n2)cc1 | ? | 0 | 44.7µM | 44.7µM | 0
CCOc1cc(C=O)cc(N=Nc2cccc([N+](=O)[O-])c2)c1O | 45µM | 0 | 25µM | ? | ?
CN(C)c1ccc(/C=C/c2ccc3c4ccccc4ccc3[n+]2-c2ccccc2)cc1 | 16µM | 0 | 7.9µM | 8.9µM | 11µM
CCCN1C(=O)C(O)(CC(=O)c2cccc(OC)c2)c2ccccc21 (stereo unspecified) | 0[12.7 µM] | 0 | 56µM | ? | 0
O=C(O)Cc1cn(Cc2ccc(F)cc2)c2ccccc12 | 0 | 0 | 0 | 0 | 0
C[C@H](NC(=O)OC(C)(C)C)c1nnc(SCc2ccc(Cl)cc2Cl)o1 | 0 | 0 | 0 | 0 | 0
O=C(NCSc1ccncn1)c1ccccc1 | ? | 0 | ? | 20µM | 0
SMILES | G9a block | GLS inh | BAZ2B inh | JMJD2A Tudor | HP1b binding inh
COc1ccc(OC)c(C2Nc3c(Cl)ccc(C(=O)O)c3C3C=CCC32)c1 (stereo unspecified) | 20µM | 0 | 0 | ? | ?
COc1ccc(NC(=O)CN(C)C(=O)c2ccc(N3CCCCC3)c([N+](=O)[O-])c2)cc1 | 50µM | 0 | ? | 0 | 0
Nc1c(C=C2C=CC(=O)C=C2)c(=O)nc2sc(CC(=O)N3CCCCC3)nn12 | ? | 0 | ? | 0 | 0
COc1ccc(Nc2nc(N3CCCC3)c3ccccc3n2)cc1 | 0[12.7 µM] | 0 | ? | 45µM | ?
COc1cc(C2C(C(=O)c3cc4ccccc4o3)=C(O)C(=O)N2c2cc(C)on2)cc(OC)c1OC (stereo unspecified) | 45µM | 0 | 0 | 0 | 0
COc1cccc(C2C3=C(CCCC3=O)Nc3[nH]n(-c4ccccc4)c(=O)c32)c1 (stereo unspecified) | ? | 0 | 0 | 0 | 0
CCCCN(C(=O)c1cc(OC)c(OC)c(OC)c1)C1=CC2CCC(C1)N2C (stereo unspecified) | 56.2µM | 0 | 0 | 0 | 0
COc1ccc(N=Nc2cc(OC)c(N)cc2OC)cc1 | - | 0 | - | 44.7µM | 50.1µM
COc1ccc(-c2cn(-c3ccc(C)cc3C)c(=O)[nH]2)cc1OC | 11µM | 0 | 0 | 0 | 0
NC(=O)c1c(NC(=O)c2noc3c2CCCC3)sc2c1CCCC2 | 1.8µM | 0 | 0 | 79µM | ?
CCOC(=O)N1CCN(Cc2nc3cc([N+](=O)[O-])ccc3n2C(C)C)CC1 | 0 | 0 | 0 | 0 | 0
CCN(CC)S(=O)(=O)c1ccc(NC(=O)c2nn(C)c3c2CSc2ccccc2-3)cc1 | 0 | 0 | 0 | 0 | 0
Cc1ccccc1N(C(=O)c1ccccn1)C(C(=O)NCc1ccccc1)c1ccncc1 (stereo unspecified) | 0 | 0 | 0 | 0 | 0
FC(F)(F)c1ccc(/C=N/n2c(COc3ccccc3)n[nH]c2=S)cc1 | 0[2.33 µM] | 0 | ? | ? | 0
O=C(COc1ccccc1)N1N=C(c2cccnc2)CC1(O)C(F)(F)F (stereo unspecified) | 50µM | 0 | 0 | 0 | 0
NC(=O)NC(=O)CN1C(=O)NC(c2ccccc2)(c2ccccc2)C1=O | 0 | 0 | 0 | 0 | 0
O=C1CC(c2ccco2)CC2=C1C(c1ccncc1)n1nc(C(F)(F)F)nc1N2 (stereo unspecified) | - | - | - | 0 | 0
COCCn1c(=O)c(-c2cccc(C#N)c2)nc2cnc(N3CCN(C)CC3)nc21 | 0[0.501 µM] | - | - | - | -
Cc1nc2c(cc(Oc3ccc(S(=O)(=O)N4CCOCC4)cn3)c3ccsc32)s1 | 71µM | 0 | 0 | 0 | 0
COc1ccccc1OCC(=O)NCc1ccco1 | 56µM | 0 | 0 | 0 | 0
COc1ccccc1/C=C/C(=O)OCC(=O)NCc1ccco1 | 0 | 0 | ? | 0 | 0
C[C@H](CO)N1C[C@H](C)[C@@H](CN(C)C(=O)c2ccc3ccn(C)c3c2)OCc2cn(nn2)CCCC1=O | - | 0 | - | - | -
C/C(CC(=O)NC1CCCC1)=N\NC(=O)C1CCCCC1 | 0 | 0 | 0 | 0 | 0
COc1ccc(C)cc1NC(=O)C(=O)NCCc1csc(-c2ccc(C)cc2)n1 | 0 | 0 | 0 | 0 | 0
CN(C)CCN(Cc1ccco1)C(=O)c1cc2c(s1)-c1ccccc1OC2 | 0 | 0 | 0 | 0 | 0
COc1ccc(S(=O)(=O)N2CCN(Cc3cc(OC)c(O)c(OC)c3)CC2)cc1 | 7.1µM | 0 | 50µM | 22µM | ?
COc1ccc(OC)c(C2CC(=O)c3c([nH]c(C(=O)OCC4CCCO4)c3C)C2)c1 (stereo unspecified) | 0 | 0 | ? | 0 | 0
COc1ccc(Oc2ncc3nc(-c4ccc(F)cc4)c(=O)n(Cc4cccs4)c3n2)cc1 | 0[0.501 µM] | - | - | - | -
COC(=O)Oc1nsnc1N1CCOCC1 | 2.82µM | 0 | 0 | 89.1µM | ?
CCOC(=O)C(=O)Nc1ccc2c(c1)OCO2 | 0 | 0 | 0 | 0 | 0

Screening results: PubChem BioAssay, National Center for Advancing Translational Sciences (NCATS)
